Source: PubChem BioAssay (National Center for Advancing Translational Sciences (NCATS))
Pf growth 96h = P. falciparum growth inhibition at 96 hours; P. falciparum luciferase reporter growth, 96 h; Potency, µM (titrated, usually from 28.7 µM), for inactives: at the highest dose activity change, negative = inhibition, actives largely listed as inhibitors; 320,000 compounds, 6.9% hits; AID 504834; note: potency is the fitted concentration of half-maximal effect
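Infected RBCs, 2% Hct / 0.05% parasitemia final; luciferase-reporter P. falciparum; cpd 96 h, 37 C, 5% CO2; luciferase detection reagent; luminescence.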
HCMV antiviral = blocks human cytomegalovirus replication; HFF cells, HCMV-luciferase reporter, 72 h; active compounds read low; activity change, negative = inhibition, % at 57.5 µM; 410,000 compounds, 4.5% hits; AID 1259415; in the data active = activity change below about -60%; inconclusive = no clear call, values can overlap the other calls; inactive = above about -39%
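Inhibition of viral replication was scored as loss of reporter luminescence in HFFs infected with HCMV-luciferase (MOI 1 PFU/cell) for 72 h; compounds tested at 2 doses, normalized to buffer and Salinomycin controls.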
HCV inh = blocks hepatitis C virus. Huh7.5.1 HCVcc-Cre infection, luciferase reporter, 44 h. Potency, µM (highest dose often 41.8 µM), for inactives: at the highest dose activity change, negative = inhibition, hits mostly inhibitors. 340,000 compounds, 3.4% hits; note: potency is the fitted concentration of half-maximal effect
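HCVcc-Cre virus at an moi near 0.5 was added right after compound to cells cultured 4 h from seeding (1,000 cells/well). Luciferase activity was determined 44 h later, 15 min after substrate addition at RT.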
Pf growth 48h = inhibits P. falciparum growth in the first generation, 48 h. P. falciparum luciferase growth in erythrocytes, 48 h. 310,000 compounds, 5.9% hits. AID 504832. Potency, µM (highest dose often 28.7 µM), for the others: at the top dose activity change, negative = inhibition, most hits filed as inhibitors; note: potency is the fitted concentration of half-maximal effect
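Luminescence readout; reporter = integrated firefly luciferase in P. falciparum. RBC culture at 2% hematocrit, 0.1% parasitemia final, 37 C/5% CO2; decreased signal taken as growth inhibition.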
An asterisk follows results filed as active; i = inactive; u = inconclusive; x = no result shown; [ ] = dose if it differs, or a comment. Most compounds without a hit are left out; they make up all but 13% or so of the library. Unless noted, calls come from the whole dose curve; as a rule, active = well fitted inhibition curve with a large enough effect; inconclusive = small, poorly fitted or top-dose-only effect, or another doubt; inactive = no such curve, though single readings can be large or run the other way. % is set by controls: 0 for no effect and ±100 for the full control effect.

SMILES	Pf growth 96h	HCMV antiviral	HCV inh	Pf growth 48h
C=CCn1c(C)c(/C=C/c2cc[n+](C)cc2)c2ccccc21	4%	-96*	u	0.74µM*
O=C(COc1cccc(Br)c1)Nc1ccc(N2CCOCC2)cc1N1CCOCC1	3%	-7	u	u
Cc1ccc(Cl)cc1-n1c(=O)cc(N2CCN(c3ccc(F)cc3)CC2)[nH]c1=O	x	-39	x	x
CCOC(=O)c1cnc(-n2nc(C)cc2C)nc1NCCO	36%	18	-2%	u
O=C(N/N=C/c1cccc(Oc2ccccc2)c1)c1ccccc1Br	0%	-91*	11µM*	u
O=C(/C=C/c1ccc([N+](=O)[O-])cc1)NCc1ccccn1	-17%	25	21%	13%
COc1ccccc1NC(=O)COn1nnc2ccc(S(=O)(=O)N3CCOCC3)cc21	-4%	-63*	u	-10%
O=C(NCCNC(=O)c1ccccc1O)c1ccccc1O	u	u	-4%	14%
CCOc1ccccc1NC(=O)Cn1cc(C(=O)c2cccc(OC)c2)c(=O)c2ccc(C)nc21	x	-35	x	x
Cc1ccc(C(=O)Nc2ccc(S(=O)(=O)N3CCCC3)cc2)s1	13µM*	-25	-6%	u
COc1ccc(CCN2CC(C(=O)Nc3nnc(Cc4ccccc4)s3)CC2=O)cc1OC (stereo not drawn)	u	-6	-14%	u
COc1cc(OC)cc(-c2c(Sc3ccccc3)c3cc(-c4cnc(OC)nc4)ccc3n2C)c1	x	-34	x	x
CN(C(=O)COc1ccccc1C(=O)NCCOc1ccccc1)c1ccccc1	u	-93*	8.9µM*	u
COc1ccc(S(=O)(=O)c2nnn(-c3ccc(C)c(Cl)c3)c2C)cc1	x	-19	x	x
COc1cccc(CN(C)CC(=O)Nc2cc3oc4ccccc4c3cc2OC)c1	-58%	18	16µM*	u
Cc1ccc(C)c(CN2C(=O)c3ccccc3S(=O)c3ccc(C(=O)NCCCN4CCCC4)cc32)c1 (stereo not drawn)	u	u	7.1µM*	u
O=C(NCCCN1CCOCC1)c1ccc(CSc2ccc(Cl)cc2)cc1	u	-70*	u	u
COc1ccc(N2CCN(C(=S)Nc3ccc(F)cc3)CC2)cc1	15µM*	-20	12%	29%
Cc1noc(C)c1COc1ccccc1C(=O)NNC(=O)c1ccccc1	14%	-9	-8%	0%
CCOc1ccccc1C(=O)N[C@H](C(=O)Nc1ccc(OC)c(S(=O)(=O)N2CCOCC2)c1)C(C)C	u	-6	u	13µM*
C=CCn1c(O)c(/C=C2/C=CC=N2)c(=O)[nH]c1=O	163%	15	0%	15%
CNc1ccc(Br)cc(C(=O)/C=C/c2ccc(OC)cc2OC)c1=O	u	-66*	-28%	u
C[n+]1cccc2cccc([O-])c21	u	-22	16%	3.3µM*
COc1ccc(-c2cc(C(F)(F)F)nc(SCC(=O)NCc3ccc(OC)c(OC)c3)n2)cc1	x	-19	x	x
O=C(CNc1cccc2ccccc12)N/N=C/c1cccc(Oc2ccccc2)c1	u	-61*	-5%	u
SMILES	Pf growth 96h	HCMV antiviral	HCV inh	Pf growth 48h
COc1cc(-c2ccc(Nc3ccccc3C(=O)O)c(OC)c2)ccc1Nc1ccccc1C(=O)O	u	-68*	3%	u
CCC(CC)C(=O)Nc1ccc2nc(SCC(=O)N3c4ccccc4CC3C)sc2c1 (stereo not drawn)	x	-32	x	x
Cc1cc(C)c2sc(N(CCN(C)C)C(=O)c3c(F)cccc3F)nc2c1	u	0	-5%	u
COc1ccc(OC)c(-c2cc(C3CCN(c4cc(Cl)nc(N)n4)CC3)[nH]n2)c1	u	-89*	u	u
Cc1ccc(CNC(=O)C2CCCN(c3ncnc4onc(-c5ccc(F)cc5)c34)C2)cc1 (stereo not drawn)	x	1	x	x
Cc1ccc2c(c1)C(c1ccc(F)cc1)N(C(=O)c1ccc(OC(C)C)cc1)CC(=O)N2 (stereo not drawn)	x	21	x	x
CCn1cc(Cl)c(C(=O)N2N=C(c3ccc4ccccc4c3)CC2c2ccccc2O)n1 (stereo not drawn)	1.5µM*	2	u	2.1µM*
O=C1/C(=C/c2ccc3c(c2)OCO3)SC(=S)N1CCC(=O)N(CCO)c1ccccc1	x	-68*	x	x
Cc1c(C)c2c(OCC(=O)NC3CC3)cc3c(c2oc1=O)CCC(C)(C)O3	12µM*	-8	-16%	u
COc1ccc(-c2noc(CCC(=O)NCCc3ccccc3)n2)cc1OC	u	65	-28%	u
N/C(=N\OC(=O)c1ccc(Br)o1)c1cccnc1	38%	24	20%	224%
COc1ccc(-c2nc3ccccc3n3c(-c4ccccc4)c4c(=O)n(C)c(=O)n(C)c4c23)cc1OC	x	25	x	x
Cc1cccc(OCc2ccc(-c3nc(C#N)c(NCc4cccnc4)o3)o2)c1	x	-27	x	x
Cc1ccc(S(=O)(=O)n2cccc2/C=C/[N+](=O)[O-])cc1	x	-98*	x	x
O=C(CCc1ccc(S(=O)(=O)N2CCOCC2)cc1)N/N=C/c1ccc(O)c(O)c1O	0%	-98*	-22%	2%
CCN(CC)S(=O)(=O)c1ccc2c(c1)nc(SCC(=O)N1CCCCCC1)n2-c1ccc(OC)cc1	x	-33	u	13µM*
CCC(=O)N1CCc2cc(Br)cc(S(=O)(=O)CCC(=O)N(CC)CC)c21	u	u	6%	u
CCOC(=O)c1ccc(NC(=O)c2c(NCc3cc(OC)c(OC)cc3OC)sc3c2CCCC3)cc1	x	-21	x	x
Cc1cc(C(=O)N2CCCC(N3CCN(c4ccccc4C)CC3)C2)nc(C)n1 (stereo not drawn)	35%	4	5%	-11%
CN(Cc1ccccc1)c1ccc(-c2nc(-c3ccccn3)no2)cc1[N+](=O)[O-]	x	45	x	x
CCOC(=O)c1ccc(NC(=O)CSc2nnc(CCc3ccc(C)o3)n2-c2ccccc2)cc1	u	-1	10µM*	u
Cc1ccc(CN=c2c([N+](=O)[O-])nn(-c3ccc(Cl)cc3)n2O)cc1	3.3µM*	-21	u	75%
Cc1ccccc1NC(=S)NCc1ccc2c(c1)cc(C)n2C	-21%	-4	-17%[8.37 µM]	26%
CC(=O)CC(=O)O[C@@H]1C=C[C@H](NC(=O)OC(C)(C)C)C1	x	16	x	x
N#Cc1c(-c2ccc(Br)cc2)cc(-c2cccnc2)nc1N	39%	47	-3%	11%
COc1cc(Cn2c(=O)oc3ccc(C)cc32)ccc1OC(C)C	u	12	1.1µM*	0%
CN(Cc1ccco1)C(=O)Cn1c(=O)oc2cc(S(=O)(=O)NCc3ccccc3)ccc21	-109%	65	-4%	-1%
CC(=O)Oc1cc2c(c3ccccc13)CCC2=O	x	13	u	x
O=C(NCc1ccco1)c1cc(-c2ccccc2)nn1CC1CC(c2cccnc2)=NO1 (stereo not drawn)	x	2	-25%	x
Cc1ccc(N=Cc2c(O)n(-c3cc(Cl)ccc3N3CCOCC3)c(=O)c3ccccc23)cc1C	x	u	u	2.6µM*
